FUS suppressor = qHTS for Suppressors of FUS Proteinopathy: Primary screen using FUS-linked yeast assay; hit rate 0.24% among 390,000; AID 1347120, 2019; S. cerevisiae FUS-expressing, growth rescue, OD600, 24 h; Potency, µM (highest dose often 76.6 µM), actives largely listed as activators;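 further: plate controls were DMSO vehicle for no effect and reference control for full effect; nearly all actives have a fitted effect of over 55% in size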
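Quantitative HTS measuring growth restoration of FUS-toxic yeast. Galactose-induced cells (OD 0.005) were exposed 24hr at 30C to compounds at several concentrations, then absorbance at 600 nm was recorded.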
PINK1 modulator = A Quantitative High throughput Screen to Identify Chemical Modulators of PINK1 Expression. PINK1 immunofluorescence, high-content cytometry, 24 h. Potency, µM (doses to about 76.6 µM), for the others: top-dose activation (PINK1 increase), actives largely listed as activators. hit rate 0.2% among 410,000; active means well fitted activation curve with a large enough effect; inconclusive means small, poorly fitted or top-dose-only effect; cell line not stated here; further: % of control where 0% means no effect; nearly all actives have a fitted effect of over 65% in size
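Readout is PINK1 immunofluorescence, quantified alongside mitochondrial, cell and nuclear markers by laser-scanning microplate cytometry. Cells from a stable line were exposed to compound titrations (5 concentrations) for 24 hours, with CCCP controls.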
Vif-A3G inh = qHTS for Inhibitors of Vif-A3G Interactions: qHTS | hit rate 0.076% among 410,000 | Potency, µM (titrated, usually from 46.1 µM), for the others: at the highest dose activity, negative = active, actives largely listed as inhibitors | AID 602310, 2012 | DNA dC->dU-editing enzyme APOBEC-3G (Homo sapiens), Q9HC16 | HeLa A3G-eYFP + Vif (tagged APOBEC3G with the HIV-1 protein that degrades it), YFP fluorescence, overnight; further: on the % scale 0 is the no-effect control and ±100 the full control effect; nearly all actives have a fitted effect of over 60% in size
Target sequence (Q9HC16 whole entry, looked up): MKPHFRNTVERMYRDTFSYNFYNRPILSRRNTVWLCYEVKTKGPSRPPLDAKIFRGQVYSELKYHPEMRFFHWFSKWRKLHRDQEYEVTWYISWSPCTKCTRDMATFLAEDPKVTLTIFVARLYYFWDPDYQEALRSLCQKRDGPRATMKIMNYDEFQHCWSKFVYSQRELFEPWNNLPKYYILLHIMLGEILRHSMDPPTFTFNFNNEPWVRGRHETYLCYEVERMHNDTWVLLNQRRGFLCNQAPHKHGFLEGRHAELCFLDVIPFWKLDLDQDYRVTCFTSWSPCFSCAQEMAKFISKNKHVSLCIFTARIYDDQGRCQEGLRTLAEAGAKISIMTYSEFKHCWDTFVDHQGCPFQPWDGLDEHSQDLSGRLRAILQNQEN
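Read-out is eYFP fluorescence (Ex 488/Em 500-530) from Vif-expressing HeLa A3G-eYFP cells; more signal means A3G escaped Vif-mediated degradation. Cells plated overnight, compound pinned in, incubated overnight at 37 deg C.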
Abeta yeast res = qHTS for compounds that reverse cellular toxicity of Amyloid beta (A-beta) peptide in yeast: Primary Screen. yeast expressing A-beta42, growth rescue, OD600, 48 h; response scale: 0% DMSO, 100% iron-clioquinol control. Potency, µM (series often up to 46.1 µM), actives largely listed as activators. hit rate 0.063% among 410,000; further: nearly all actives have a fitted effect of over 55% in size
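Yeast growth medium received pinned compounds, then yeast cells expressing toxic A-beta were added; plates incubated at 30 C for 48 hr. Growth read as absorbance at 600 nm, normalized to DMSO and equimolar FeCl3 plus clioquinol controls.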
GRP78 ERSR act = qHTS for Inducers of the Endoplasmic Reticulum Stress Response (ERSR) in Human Glioma: qHTS. U87-MG GRP78 promoter luciferase reporter, 16 h. Potency, µM, for inactives: top-dose activation, most hits filed as activators. hit rate 0.02% among 420,000. AID 602332, 2012; further: series mostly up to about 76 µM; % of control where 0% means no effect; nearly all actives have a fitted effect of over 35% in size
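ERSR induction read as luciferase luminescence (Bright-Glo, 10 min at room temperature) in stably transfected human U87-MG glioma cells exposed to compounds for 16 h, using GRP78 as sensor.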
Vif-APOBEC3F blk = qHTS for Inhibitors of Vif-A3F Interactions: qHTS | HeLa A3F-eYFP + Vif (tagged APOBEC3F with the HIV-1 protein that degrades it), YFP fluorescence increase | Potency, µM (highest dose often 46.1 µM), for the others: at the top dose activity, negative = active | hit rate 0.2% among 390,000; further: % of control where 0% means no effect; nearly all actives have a fitted effect of over 65% in size
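HeLa cells stably expressing Vif plus C-terminally eYFP-tagged A3F were seeded, incubated overnight at 37 deg C, dosed with compound, incubated overnight again at 37 deg C. Yellow fluorescence (Ex 488/Em 500-530) reported blocked Vif-mediated A3F-eYFP degradation.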
Numbers without * were called inactive; i = inactive; ? = inconclusive; · = not tested or not shown; [ ] = another dose, or the depositor's remark. In the library only some 0.69% were active in any assay of this set; here they are far more common. Unless noted, the call rests on the fitted dose curve; in most records, active means well fitted curve in the direction sought with a large enough effect; inconclusive means small, poorly fitted or top-dose-only effect, or another doubt; inactive means no such curve, though single readings can be large; an effect the other way counts as inactive or inconclusive. Potency means the concentration at half of the fitted maximal effect.

SMILES	FUS suppressor	PINK1 modulator	Vif-A3G inh	Abeta yeast res	GRP78 ERSR act	Vif-APOBEC3F blk
COc1cccc(Nc2nc3cc(C)ccc3nc2NS(=O)(=O)c2ccc(Cl)cc2)c1	i	-1%	-10%	i	-4%	-4%
COC(=O)c1c(N)[nH]c(C(=O)c2ccccc2)c1-c1ccccc1Br	i	3%	·	i	·	·
COc1cccc(/C=N/n2c(C3CCCCC3)n[nH]c2=S)c1	i	0%	7.1µM*	?	-4%	-9%
CCCCNC(=O)C[C@H]1C[C@@]2(C(=O)OC)C(=C[C@H](C3CCCC3)O[C@@H]2C)N(Cc2cccc3ccccc23)C1=O	13µM*	·	·	·	·	·
Cc1cc(OC(F)F)ccc1NC(=S)NC1CCCC1	i	3%	-5%	13µM*	-2%	-11%
O=C(c1nc2ncccn2n1)N1CCOc2ccc(C(O)C(c3ccccc3)c3ccccc3)cc2C1 (stereo not given)	·	0%	·	·	2%	·
COc1cccc(C2C=C(c3ccccc3)Nc3c(C(=O)Nc4ccccc4)cnn32)c1OC (stereo not given)	i	0%	-17%	i	-2%	4%
CCCN1CCc2c(sc(NC(=O)c3ccc(S(=O)(=O)N4CCN(C(=O)OCC)CC4)cc3)c2C(N)=O)C1	?	0%	?	i	-14%	10µM*
CCC1(C2CCN(Cc3ccc(C)s3)CC2)NC(=O)N(CC2COc3ccccc3O2)C1=O (stereo not given)	·	-1%	·	·	-4%	·
COc1cc2c(NC3CCN(C)CC3)nc(N3CCCN(C)CC3)nc2cc1OCc1ccccc1	·	1%	·	·	·	·
C=C[C@]1(C)C[C@@H](OC(=O)CO)[C@]2(C)C(C)CC[C@]3(CCC(=O)[C@H]32)[C@@H](C)[C@@H]1O (stereo not given in full)	·	·	·	·	-2%	·
COc1cc(OC)cc(C(=O)N/N=C(\C)CC(=O)Nc2ccccn2)c1	i	5%	3.5µM*	i	-2%	-3%
FC(F)Sc1ccc(NC(=S)NCc2ccccc2)cc1	i	14µM*	1%	?	-3%	2%
CC(C)(C)c1ccc(/C=N/NC(=S)NCc2ccccc2)cc1	i	12%	2%	i	-3%	-6%
CCOc1ccc(C2=NNC(c3cccs3)=Nc3ccc(OC)cc32)cc1	18µM*	1%	-5%	i	12%	·
Cc1ccc(S(=O)(=O)c2c(N)n(Cc3ccco3)c3nc4ccccc4nc23)cc1	22µM*	4%	-10%	i	-2%	-4%
CC(=O)n1cc([C@H]2C=C(C(=O)NCc3ccccc3)O[C@@H](OCc3ccc(CO)cc3)C2)c2ccccc21	25µM*	3%	-13%	i	-3%	-24%
COc1ccc(-n2c(O)c(/C=N/NS(=O)(=O)c3ccc(C)cc3)c3ccccc3c2=O)cc1OC	?	-1%	?	i	-4%	5µM*
COc1cc(CN2CCCC(n3cc(C(=O)N4CCCCC4)nn3)C2)cc(OC)c1 (stereo not given)	·	-1%	·	·	-4%	·
CN(C)c1ccc(/C=C/c2ccnc3ccccc23)cc1C=O	·	9%	7.1µM*	·	-5%	·
CC(C)(CCO)NC(=S)NC1CC2C=CC1C2 (stereo not given)	i	0%	0%	i	-3%	-6%
COc1ccc(NC(=O)/C=C/c2ccccc2)c([N+](=O)[O-])c1	i	11%	-17%	i	4%	-10%
O=C(c1ccc(Cl)c([N+](=O)[O-])c1)N1CCN(c2ccccn2)CC1	·	-3%	0%	i	-3%	0%
O/N=C(/C[n+]1ccsc1)c1ccc(I)cc1	·	·	0%	·	0%	·
COc1ccc(C2C3=C(N=C4SCC(=O)N42)c2ccccc2CC3)cc1OC (stereo not given)	35µM*	-2%[38.3 µM]	3%	i	7%	0%

Compound activity as filed in PubChem.
